ChEMBL document CHEMBL5598561, “ASAP - In vitro binding kinetics” (2024)

Target: Nonstructural protein 3 (Zika virus) (UniProt A0A024AXB9)
Details: PRVABC59, Concentration 10.0 uM

Sequence of Nonstructural protein 3 (Zika virus) (A0A024AXB9 as listed by the source): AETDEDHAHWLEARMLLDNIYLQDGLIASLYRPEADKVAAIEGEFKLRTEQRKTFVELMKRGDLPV

Question: What does the source list for `O=C(Nc1ccc2c(c1)CNC2)c1ccc(F)c2[nH]ncc12`?
Answer: pKD (Immobilization level 10000.0 pg/mm2, Rmax 1.0 pg/mm2, ka 202467.762 M-1s-1, kd 1.761 1/s): 5.06; pKD (Immobilization level 12000.0 pg/mm2, Rmax 8.0 pg/mm2, ka 155094.955 M-1s-1, kd 1.71 1/s): 4.96; pKD (Immobilization level 13000.0 pg/mm2, ka 200831.038 M-1s-1, kd 1.747 1/s): 5.06

Question: How did the pKD (Immobilization level 10000.0 pg/mm2, Rmax 26.0 pg/mm2, ka 616891.885 M-1s-1, kd 0.14 1/s) turn out when `O=C(NC1CCOCC1)[C@H](Nc1ccc2c(c1)CNC2)c1cc(Cl)cc(C2CC2)c1` was run?
Answer: The pKD was 6.64.

Question: And the pKD (Immobilization level 12000.0 pg/mm2, Rmax 48.0 pg/mm2, ka 284907.141 M-1s-1, kd 0.112 1/s)?
Answer: Its pKD is 6.4.

Question: And the pKD (Immobilization level 13000.0 pg/mm2, Rmax 35.0 pg/mm2, ka 474880.78 M-1s-1, kd 0.123 1/s)?
Answer: Its pKD is 6.59.

Question: Which results are given for `Cc1ccc(S(=O)(=O)CNC(=O)[C@H](Nc2ccc3c(c2)CNC3)c2cc(Cl)cc3[nH]ncc23)cc1`?
Answer: pKD (Immobilization level 10000.0 pg/mm2, Rmax 21.0 pg/mm2, ka 226355.861 M-1s-1, kd 0.557 1/s): 5.61; pKD (Immobilization level 12000.0 pg/mm2, Rmax 37.0 pg/mm2, ka 111566.09 M-1s-1, kd 0.368 1/s): 5.48; pKD (Immobilization level 13000.0 pg/mm2, Rmax 27.0 pg/mm2, ka 177747.1 M-1s-1, kd 0.47 1/s): 5.58

Question: For `N#Cc1cc(Cl)cc(C(=O)Nc2ccc3c(c2)CNC3)c1`, which pKD (Immobilization level 10000.0 pg/mm2, Rmax 13.0 pg/mm2, ka 937740.865 M-1s-1, kd 1.0 1/s) is on record?
Answer: Its pKD is 5.97.

Question: What about the pKD (Immobilization level 12000.0 pg/mm2, Rmax 30.0 pg/mm2, ka 568340.521 M-1s-1, kd 0.543 1/s) of the same compound?
Answer: The pKD was 6.02.

Question: And the pKD (Immobilization level 13000.0 pg/mm2, Rmax 21.0 pg/mm2, ka 849954.362 M-1s-1, kd 0.772 1/s)?
Answer: Its pKD is 6.04.

Question: With `Cc1cc(CN)cc(NC(=O)c2cc(Cl)cc3[nH]ncc23)c1` as the compound, how does the pKD (Immobilization level 10000.0 pg/mm2, Rmax 32.0 pg/mm2, ka 317735.356 M-1s-1, kd 1.709 1/s) read?
Answer: The pKD was 5.27.

Question: And the pKD (Immobilization level 12000.0 pg/mm2, Rmax 41.0 pg/mm2, ka 352403.171 M-1s-1, kd 1.092 1/s)?
Answer: The pKD was 5.51.

Question: And the pKD (Immobilization level 13000.0 pg/mm2, Rmax 26.0 pg/mm2, ka 657032.757 M-1s-1, kd 1.65 1/s)?
Answer: Its pKD is 5.6.

Question: With `CCS(=O)(=O)c1ccc(Cl)cc1C(=O)Nc1ccc2c(c1)CNC2` as the compound, how does the pKD (Immobilization level 12000.0 pg/mm2, Rmax 28.0 pg/mm2, ka 273415.174 M-1s-1, kd 3.732 1/s) read?
Answer: The pKD was 4.87.

Question: Which pKD (Immobilization level 12000.0 pg/mm2, Rmax 40.0 pg/mm2, ka 202508.522 M-1s-1, kd 3.352 1/s) does the source give for `N[C@H]1CCc2cc(NC(=O)c3cc(Cl)cc4[nH]ncc34)ccc21` here?
Answer: The pKD was 4.78.

Question: And the pKD (Immobilization level 13000.0 pg/mm2, Rmax 32.0 pg/mm2, ka 287481.012 M-1s-1, kd 4.268 1/s)?
Answer: Its pKD is 4.83.

Question: For `O=C(Nc1ccc2c(c1)CNC2)c1cc(Cl)nc2[nH]ncc12`, which pKD (Immobilization level 10000.0 pg/mm2, Rmax 24.0 pg/mm2, ka 257771.158 M-1s-1, kd 2.862 1/s) is on record?
Answer: The pKD was 4.96.

Question: What about the pKD (Immobilization level 12000.0 pg/mm2, Rmax 48.0 pg/mm2, ka 216828.153 M-1s-1, kd 2.008 1/s) of the same compound?
Answer: Its pKD is 5.03.

Question: And the pKD (Immobilization level 13000.0 pg/mm2, Rmax 31.0 pg/mm2, ka 263772.69 M-1s-1, kd 2.044 1/s)?
Answer: Its pKD is 5.11.

Question: For `O=C(Nc1ccc2c(c1)CNC2)c1cc(=O)[nH]c2c(F)cccc12`, which pKD (Immobilization level 4900.0 pg/mm2, Rmax 18.0 pg/mm2, ka 230791.194 M-1s-1, kd 7.379 1/s) is on record?
Answer: Its pKD is 4.5.

Question: What about the pKD (Immobilization level 5500.0 pg/mm2, Rmax 21.0 pg/mm2, ka 297955.59 M-1s-1, kd 8.334 1/s) of the same compound?
Answer: Its pKD is 4.55.

Question: `N#CCCNC(=O)[C@H](Nc1ccc2c(c1)CNC2)c1cc(Cl)cc(C2CC2)c1` was tested. Which pKD (Immobilization level 10000.0 pg/mm2, Rmax 28.0 pg/mm2, ka 442303.592 M-1s-1, kd 0.092 1/s) did it give?
Answer: The pKD was 6.68.

Question: And the pKD (Immobilization level 12000.0 pg/mm2, Rmax 54.0 pg/mm2, ka 245042.447 M-1s-1, kd 0.064 1/s)?
Answer: Its pKD is 6.58.

Question: And the pKD (Immobilization level 13000.0 pg/mm2, Rmax 39.0 pg/mm2, ka 364691.558 M-1s-1, kd 0.079 1/s)?
Answer: The pKD was 6.67.

Question: Which results are given for `CC(C)c1ccc(Cl)cc1C(=O)Nc1ccc2c(c1)CNC2`?
Answer: pKD (Immobilization level 10000.0 pg/mm2, Rmax 50.0 pg/mm2, ka 207835.98 M-1s-1, kd 5.69 1/s): 4.56; pKD (Immobilization level 12000.0 pg/mm2, Rmax 40.0 pg/mm2, ka 170668.879 M-1s-1, kd 3.145 1/s): 4.74; pKD (Immobilization level 13000.0 pg/mm2, Rmax 24.0 pg/mm2, ka 212611.498 M-1s-1, kd 2.587 1/s): 4.92

Question: For `Cn1ncc2c(C(=O)Nc3ccc4c(c3)CNC4)cc(C3CC3)nc21`, which pKD (Immobilization level 10000.0 pg/mm2, Rmax 33.0 pg/mm2, ka 244724.506 M-1s-1, kd 7.844 1/s) is on record?
Answer: Its pKD is 4.49.

Question: And the pKD (Immobilization level 12000.0 pg/mm2, Rmax 31.0 pg/mm2, ka 442165.646 M-1s-1, kd 5.14 1/s)?
Answer: Its pKD is 4.93.

Question: And the pKD (Immobilization level 13000.0 pg/mm2, Rmax 33.0 pg/mm2, ka 379334.104 M-1s-1, kd 6.596 1/s)?
Answer: The pKD was 4.76.

Question: With `CC(C)c1nc2c(C(=O)Nc3ccc4c(c3)CNC4)cc(Br)cc2[nH]1` as the compound, how does the pKD (Immobilization level 10000.0 pg/mm2, Rmax 28.0 pg/mm2, ka 451108.713 M-1s-1, kd 0.396 1/s) read?
Answer: The pKD was 6.06.

Question: What about the pKD (Immobilization level 12000.0 pg/mm2, Rmax 37.0 pg/mm2, ka 197303.267 M-1s-1, kd 0.307 1/s) of the same compound?
Answer: Its pKD is 5.81.

Question: And the pKD (Immobilization level 13000.0 pg/mm2, Rmax 31.0 pg/mm2, ka 315714.539 M-1s-1, kd 0.366 1/s)?
Answer: Its pKD is 5.94.

Question: Which pKD (Immobilization level 10000.0 pg/mm2, Rmax 20.0 pg/mm2, ka 391825.056 M-1s-1, kd 0.668 1/s) does the source give for `CN1Cc2ccc(NC(=O)c3cc(Cl)cc4[nH]ncc34)cc2C1` here?
Answer: Its pKD is 5.77.

Question: What about the pKD (Immobilization level 12000.0 pg/mm2, Rmax 38.0 pg/mm2, ka 177362.143 M-1s-1, kd 0.381 1/s) of the same compound?
Answer: The pKD was 5.67.

Question: And the pKD (Immobilization level 13000.0 pg/mm2, Rmax 24.0 pg/mm2, ka 298987.187 M-1s-1, kd 0.52 1/s)?
Answer: The pKD was 5.76.

Question: `CCc1ncc(Cl)cc1C(=O)Nc1ccc2c(c1)CNC2` was tested. Which pKD (Immobilization level 10000.0 pg/mm2, Rmax 18.0 pg/mm2, ka 231152.44 M-1s-1, kd 2.909 1/s) did it give?
Answer: Its pKD is 4.9.

Question: What about the pKD (Immobilization level 12000.0 pg/mm2, Rmax 36.0 pg/mm2, ka 247716.147 M-1s-1, kd 2.057 1/s) of the same compound?
Answer: Its pKD is 5.08.

Question: What about the pKD (Immobilization level 13000.0 pg/mm2, Rmax 25.0 pg/mm2, ka 245446.465 M-1s-1, kd 2.231 1/s) of the same compound?
Answer: Its pKD is 5.04.

Question: Which results are given for `CC(C)(C)c1cc(Br)cc(C(=O)Nc2ccc3c(c2)CNC3)c1`?
Answer: pKD (Immobilization level 10000.0 pg/mm2, Rmax 22.0 pg/mm2, ka 615092.383 M-1s-1, kd 1.528 1/s): 5.61; pKD (Immobilization level 12000.0 pg/mm2, Rmax 78.0 pg/mm2, ka 256799.727 M-1s-1, kd 0.952 1/s): 5.43; pKD (Immobilization level 13000.0 pg/mm2, Rmax 43.0 pg/mm2, ka 306862.061 M-1s-1, kd 1.159 1/s): 5.42

Question: With `O=C1CCN(c2cc(Cl)cc(C(=O)Nc3ccc4c(c3)CNC4)c2)C(=O)N1` as the compound, how does the pKD (Immobilization level 10000.0 pg/mm2, Rmax 25.0 pg/mm2, ka 256015.917 M-1s-1, kd 2.294 1/s) read?
Answer: The pKD was 5.05.

Question: What about the pKD (Immobilization level 12000.0 pg/mm2, Rmax 56.0 pg/mm2, ka 218751.029 M-1s-1, kd 1.634 1/s) of the same compound?
Answer: Its pKD is 5.13.

Question: And the pKD (Immobilization level 13000.0 pg/mm2, Rmax 29.0 pg/mm2, ka 336624.127 M-1s-1, kd 1.776 1/s)?
Answer: Its pKD is 5.28.

Question: `O=C(Nc1ccc2c(c1)CNC2)c1cc(Br)cc2[nH]c(-c3ccccc3)nc12` was tested. Which pKD (Immobilization level 10000.0 pg/mm2, Rmax 3.0 pg/mm2, ka 184994.652 M-1s-1, kd 0.296 1/s) did it give?
Answer: Its pKD is 5.79.

Question: What about the pKD (Immobilization level 12000.0 pg/mm2, Rmax 13.0 pg/mm2, ka 22744.722 M-1s-1, kd 0.309 1/s) of the same compound?
Answer: Its pKD is 4.87.

Question: And the pKD (Immobilization level 13000.0 pg/mm2, ka 103523.991 M-1s-1, kd 0.302 1/s)?
Answer: Its pKD is 5.54.
